According to PubChem BioAssay (NCI):
About 79,000 compounds went through this panel and 15% of them were active in at least one assay; those are over-represented in the sample as a whole. Active and inactive are the calls of the source. Cut-off read from the data, not from the text of the source: active = growth inhibition above about 70%; inactive = the rest.

Assays:
[1] = NCI Yeast Anticancer Drug Screen. Data for the rad50 strain (AID 155);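 note: 0% = growth of vehicle-only cultures of the same strain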; conditions: S. cerevisiae rad50 strain growth inhibition; at 50.0 µM; hits give high values
How it was run: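 Compounds were tested on a yeast strain with an engineered DNA damage repair alteration; the reported value is growth inhibition normalised to vehicle treatment.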

[2] = NCI Yeast Anticancer Drug Screen. Data for the mec2-1 strain (AID 157); conditions: S. cerevisiae mec2-1 strain, at 50.0 µM, hits give high values
How it was run: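 Mutant yeast (mec2-1) grown with compound; growth inhibition relative to vehicle control reported.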

[3] = NCI Yeast Anticancer Drug Screen. Data for the sgs1 mgt1 strain (AID 161);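 note: 0% = growth of cultures given vehicle only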; conditions: S. cerevisiae sgs1 mgt1 strain, at 50.0 µM, hits give high values
How it was run: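 Growth of a repair-deficient yeast mutant was monitored after compound treatment and expressed as inhibition relative to vehicle-treated cultures.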

[4] = NCI Yeast Anticancer Drug Screen. Data for the cln2 rad14 strain (AID 165);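 note: 0% = growth equal to vehicle treated cultures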; conditions: S. cerevisiae cln2 rad14 strain, at 50.0 µM, hits give high values
How it was run: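 Readout is yeast growth inhibition versus vehicle-treated controls, using a strain with cln2 and rad14 alterations exposed to compound.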

[5] = NCI Yeast Anticancer Drug Screen. Data for the bub3 strain (AID 167); conditions: S. cerevisiae bub3 mutant strain, at 50.0 µM, hits give high values
How it was run: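 Growth of a checkpoint-deficient yeast mutant is measured after compound exposure. Values represent inhibition relative to vehicle.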

[6] = NCI Yeast Anticancer Drug Screen. Data for the mlh1 rad18 strain (AID 175); conditions: S. cerevisiae mlh1 rad18 strain growth inhibition; at 50.0 µM; hits give high values
How it was run: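 Genetically defined yeast (DNA repair-deficient) exposed to compounds; growth inhibition determined relative to vehicle.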

Measured: growth inhibition

Cc1ccc(N=C(NN(C)C)C(c2ccccc2)c2ccccc2)cc1
inactive: [1] 2.55% | [2] -20.1% | [3] 7.95% | [4] -18.9% | [5] 15.4% | [6] -14.2%

COC1OC2COC(C)(c3ccccc3)OC2C(O)C1[NH-].COC1OC2COC(C)(c3ccccc3)OC2C(O)C1[NH-].[Cl][Pt+2][Cl] (stereo unspecified)
inactive: [1] -0.25% | [2] -2.7% | [3] -7.8% | [4] -25.3% | [5] -3.05% | [6] 35.4%

O=c1cc(-c2ccccc2)oc2c1ccc1c(O)cccc12
inactive: [1] 11.1% | [2] -2.5% | [3] -6.9% | [4] 21.5% | [5] 31.9% | [6] 8.95%

CC(C)(C)NC(=O)Oc1ccc(-c2ccccc2)cc1Cl
active: [1] 98.8% | [2] 99.5% | [3] 99.2% | [4] 98.3% | [5] 99.3% | [6] 99.3%

OCCNCc1ccc2c(c1)OCO2
inactive: [1] -4.1% | [2] 3.85% | [3] -9.5% | [4] -4.85% | [5] -5.25% | [6] 1.4%

C[Si](C)(C)OC=C1CCCCC1
inactive: [1] 12.1% | [2] -3.95% | [3] -3.55% | [4] -29.2% | [5] -21.4% | [6] 9.7%

CSc1ncnc2ncn(C)c12
inactive: [1] 11.9% | [2] -2.6% | [3] 4.4% | [4] -9.95% | [5] 3.25% | [6] 1.75%

CN(C)c1ccc2c(c1[N+](=O)[O-])Cc1ccccc1-2
inactive: [1] 18.3% | [2] 3.3% | [3] 6.75% | [4] 14.6% | [5] 32.2% | [6] 6.05%

COc1ccc2c(c1)CCN1CCCc3ccc(OC)cc3C21 (stereo unspecified)
inactive: [1] 18.9% | [2] 30.3% | [3] 24.6% | [4] 55.1% | [5] 31.4% | [6] 46.7%

O=C1C=C(Nc2ccc(Br)cc2)c2ccccc2C1=O
inactive: [1] 36.3% | [2] -1.95% | [3] 11.6% | [4] 7.75% | [5] -1.45% | [6] -2.05%

CCOC(=O)CC1CCC(CCCCC2CCC(CC(=O)OCC)CC2)CC1 (stereo unspecified)
active: [1] 76% | [3] 80%
inactive: [2] 44.5% | [4] 57.4% | [5] 22.2% | [6] 45.2%

CC12CCC(O)CC1=CCC1C2CCC2(C)C1CC1=CC(C#N)C(=O)NC12O (stereo unspecified)
inactive: [1] 3.55% | [2] 6.85% | [3] 1.35% | [4] -65.4% | [5] -0.3% | [6] 17.2%

Cc1nc(C(=O)O)c2ccccc2n1
inactive: [1] -2.8% | [2] 2.45% | [3] -8.05% | [4] 3.6% | [5] -9.65% | [6] 4.6%

C=CCSc1ncnc2c1c(Br)cn2C1OC(CO)C(O)C1O (stereo unspecified)
active: [1] 96.3% | [2] 97.5% | [3] 97.1% | [4] 97.5% | [5] 96.9% | [6] 98.3%

Nc1ccc(-c2ccccc2)cc1[N+](=O)[O-]
inactive: [1] 33.2% | [2] -8.85% | [3] 16.1% | [4] -23.2% | [5] 21.1% | [6] 8.8%

CN(C)CSCCO
inactive: [1] -2.8% | [2] -1.5% | [3] -5.7% | [4] -14.8% | [5] -5.1% | [6] 0.45%

CC(C)/C(=N\N=C(\c1ccccc1)C(C)C)c1ccccc1
inactive: [1] -2.6% | [2] 25.5% | [3] 3% | [4] -7.7% | [5] 16.3% | [6] 18.1%

COc1ccc(C)cc1NC(=S)NC(=O)c1ccc(Cl)cc1Cl
inactive: [1] 1.7% | [2] 13.7% | [3] 8.15% | [4] -12.6% | [5] 4.7% | [6] 0.75%

CC(Cc1ccccc1)NC(=O)CCCN1C(=O)c2ccccc2C1=O (stereo unspecified)
inactive: [1] -2.55% | [2] 1% | [3] -10.7% | [4] -37.8% | [5] 6.4% | [6] -5.15%

CCC(O)C1CCCCC1O (stereo unspecified)
inactive: [1] -8.95% | [2] 8.35% | [3] -3.8% | [4] 15.7% | [5] 15.2% | [6] 2.45%

N#CSC1C=CS(=O)(=O)C1 (stereo unspecified)
inactive: [1] 44.6% | [2] 4.05% | [3] 19.6% | [4] -44.1% | [5] 3.55% | [6] 58.8%

COc1cccc(C2=CCCCCC2)c1OC
inactive: [1] 1.15% | [2] -12.8% | [3] -9.45% | [4] -23% | [5] -15.9% | [6] 4.3%

COc1cc2cc3c4ccc(OC)c(OC)c4cc[n+]3c(C)c2cc1OC (tested in a mixture with another compound)
active: [1] 98.1% | [2] 97.7% | [3] 98.8% | [4] 98.4% | [5] 98.2% | [6] 98%

CCOC(=O)/C(C#N)=N/Nc1ccc(S(=O)(=O)NC(C)=O)cc1
inactive: [1] -16.6% | [2] -10.5% | [3] 5.8% | [4] 11.5% | [5] -2.95% | [6] -4.4%

CCC1(C)C(=O)c2ccccc2N(C)C1=O (stereo unspecified)
inactive: [1] -5.55% | [2] -10.1% | [3] -9.5% | [4] -37.9% | [5] 5% | [6] -6.25%

O=c1oc(=O)c2ccccc2c2ccccc12
inactive: [1] -22.9% | [2] 6.85% | [3] -0.9% | [4] -32.1% | [5] -3.75% | [6] -5.6%

Cc1c([N+](=O)[O-])cc(C(C)(C)C)c(OS(=O)(=O)N(C)C)c1[N+](=O)[O-]
inactive: [1] 34% | [2] 10.4% | [3] 34.5% | [4] 13.1% | [5] 18.1% | [6] 26.6%

C/C(=C1/CCOC1=O)c1cccc(/C(C)=C2\CCOC2=O)c1
inactive: [1] 3.9% | [2] 3.55% | [3] -3.05% | [4] -29.4% | [5] 5.35% | [6] 2.75%

COc1n[nH]c(N)n1
inactive: [1] 8.3% | [2] 12.8% | [3] 3.8% | [4] 22.8% | [5] 25.6% | [6] 20.2%

Cc1cccc(C(=O)c2ccccc2)c1C(=O)O
inactive: [1] 10.7% | [2] 2.45% | [3] 4.55% | [4] 2.45% | [5] -9.25% | [6] 2.15%

CC(C)=CCc1c(O)ccc(C(=O)C2C(c3c(O)cc(-c4cc5ccc(O)cc5o4)cc3O)C=C(C)CC2c2ccc(O)cc2O)c1O (stereo unspecified)
active: [1] 87% | [2] 90.7% | [3] 90% | [4] 89.4% | [5] 88.2% | [6] 87.9%

O=C1CCC23CC(C=CC=C12)n1c(=O)n(-c2ccccc2)c(=O)n13 (stereo unspecified)
inactive: [1] 13.2% | [2] -1.55% | [3] 4.1% | [4] 21.1% | [5] -14.7% | [6] 16.7%

CC12CCC3c4ccc(Cc5ccc([N+](=O)[O-])cc5)cc4CCC3C1CCC2=O (stereo unspecified)
inactive: [1] 32.6% | [2] 9.2% | [3] 10.8% | [4] 19.7% | [5] 1.05% | [6] 25.6%

CC(CO)c1ccccc1 (stereo unspecified)
inactive: [1] 8.15% | [2] 1.15% | [3] -13.9% | [4] -32.5% | [5] -13.4% | [6] -4%

O=C1CCC(=O)N1CCc1cccc2ccccc12
inactive: [1] 5.45% | [2] -1.1% | [3] 30.4% | [4] 5.4% | [5] 2.4% | [6] -9.35%

O=C1c2ccccc2-c2nc(-c3ccccc3)cc3c2c1nc1ccccc13
active: [1] 79% | [5] 75%
inactive: [2] 51.7% | [3] 67.2% | [4] 64.8% | [6] -7.15%

O=C1c2ccccc2CC12Cc1ccccc1C2
inactive: [1] 2.05% | [2] -17.4% | [3] -3.85% | [4] -15.3% | [5] -29.7% | [6] 0.15%

CCOC(N)=C(C#N)C#N
inactive: [1] 12.6% | [2] 15.1% | [3] 3.45% | [4] 21.4% | [5] 23.1% | [6] 11.8%

CCOC(=O)C1CN(C)C(=O)C1=O (stereo unspecified)
inactive: [1] 17.2% | [2] -2.4% | [3] 16.6% | [4] 2.35% | [5] -0.05% | [6] 25.9%

Cc1ccc(NC(=O)C2c3ccccc3-c3ccccc32)cc1
inactive: [1] 39.4% | [2] 16.6% | [3] 16.9% | [4] -8.35% | [5] 10.9% | [6] 21.1%

CCOC(=O)NC(=O)c1cn(CCN2CCN(C(=O)NCCCCCCNC(=O)N3CCN(CCn4cc(C(=O)NC(=O)OCC)c(=O)n(CCN(CC)CC)c4=O)CC3)CC2)c(=O)n(CCC(CC)CC)c1=O
inactive: [1] -10.1% | [2] 8.7% | [3] -6.65% | [4] -20.9% | [5] 2.5% | [6] -31.5%
